In PubChem BioAssay AID2315 (National Center for Advancing Translational Sciences (NCATS), 2010):
In all, about 290,000 compounds went through this assay and about 27,000 (9.3%) were called active. No stated cut-off is given here; in the data, active means inhibition mostly above about 28% (no sharp cut-off); inactive means mostly below about 43%. The full list was thinned out, with actives kept by preference.

Experiment: A qHTS for Small Molecule Inhibitors of Shiga Toxin; further: 0% is about no effect
Conditions: Vero cells, Shiga toxin protein synthesis inhibition reporter; at 38.7 µM, stronger effect = higher value

SMILES	inhibition
CC1CCN(c2ccc(C(=O)Nc3nnc(C4CC4)s3)cc2[N+](=O)[O-])CC1	1.09% (inactive)
Cc1nn(-c2ccccc2)c(NC(=O)c2cccs2)c(-c2ccc(Cl)cc2)c1=O	7.45% (inactive)
COc1ccc(C2/C(=C(/O)c3ccc4c(c3)CC(C)O4)C(=O)C(=O)N2Cc2ccncc2)cc1 (stereo not given)	21.4% (inactive)
CCOC(=O)c1cccc(NC(=O)C2CCN(c3ncnc4c3nc3n4CCCCC3)CC2)c1	10.8% (inactive)
Cc1ccc(NS(=O)(=O)c2ccc3c(c2)oc(=O)n3C)c(C)c1	0.571% (inactive)
CCCOc1ccc(NC(=O)C2CCCNC2=O)cc1 (stereo not given)	25.7% (inactive)
O=C(COc1nsnc1N1CCOCC1)Nc1ccccc1Cl	5.96% (inactive)
Cc1ccsc1-c1cc(C(=O)O)c2c(ccc3ccccc32)n1	17.5% (inactive)
COc1cccc(-c2cc3nc4c(c(N5CCC6(CC5)OCCO6)n3n2)CCCC4)c1	63.6% (active)
CN(C)c1ccc(N/C=C/C(=O)C(F)(F)F)cc1	71.1% (inactive)
CCc1ccc2oc(-c3ccc(N)cc3)nc2c1	47.9% (active)
CC(=O)Nc1ccc(NC(=O)CSc2nnnn2-c2ccccc2F)cc1	61.1% (inactive)
COc1cccc(-c2nc(CS(=O)CC(=O)NCc3ccc(F)cc3)c(C)o2)c1 (stereo not given)	-9.69% (inactive)
O=C(NCCOc1cccnc1)c1ccc(OC2CCN(Cc3ccccn3)CC2)cc1	-23.8% (inactive)
O=C(CCSc1ccccc1)N1CCN(c2ccccc2F)CC1	95.5% (active)
COc1cc(OC)cc(C(=O)OCC(=O)Nc2sccc2C(N)=O)c1	-3.26% (inactive)
Cc1ccc(C(=O)N/C(=C/c2cccnc2)C(=O)O)cc1	14.9% (inactive)
COc1cccc(C(=O)N2CCC(n3nccc3NC(=O)C3CCOC3)CC2)c1 (stereo not given)	-9.25% (inactive)
COc1ccc(S(=O)(=O)n2cnc3ccccc32)c(C)c1	-9.95% (inactive)
COc1ccc(C)cc1N(C(=O)Cn1nnc(-c2ccc(C)o2)n1)C(C(=O)NC1CCCC1)c1ccncc1 (stereo not given)	-2.11% (inactive)

SMILES	inhibition
O=C(N/N=C/c1ccc([N+](=O)[O-])o1)c1cn(-c2ccccc2)nc1-c1ccc(F)cc1	8.71% (inactive)
Cc1cccc(-c2nnc(SCC(=O)O)n2Cc2ccccc2)c1	-7.35% (inactive)
C/C(=N/NC(=O)c1ccc(NC(=O)c2ccc(F)cc2)cc1)c1ccccc1	30% (inactive)
CC1CN(C(=S)Nc2ccc(S(N)(=O)=O)cc2)CC(C)O1 (stereo not given)	-8.32% (inactive)
NS(=O)(=O)c1cccnc1Nc1cccc(Cl)c1	15.1% (inactive)
CCOc1cc(/C=C2/C(=N)N3OC(C)=CC3=NC2=O)ccc1OC	-19.9% (inactive)
CCOCCCN1C(=O)C2C(C(=O)Nc3ccc(OCC)cc3)C3C=CC2(O3)C1C(=O)NC1CCCCC1 (stereo not given)	-6.78% (inactive)
COc1ccc(N2CCN(CCNC(=O)Nc3cc(Cl)ccc3Cl)CC2)cc1	4.24% (inactive)
CCOC(=O)c1cc(S(=O)(=O)NCCc2ccc(OC)c(OC)c2)cn1C	-9.15% (inactive)
Cc1cc(C)c(NC(=O)CSc2nc3ccncc3[nH]2)c(C)c1	-6.43% (inactive)
CC1CCN(CCCn2c(SCC(=O)NC3CCCC3)nc3ccccc3c2=O)CC1	17.3% (inactive)
CCN(CC)CCN1C(=O)C(=O)/C(=C(/O)c2cnn(-c3ccccc3)c2C)C1c1cccs1 (stereo not given)	79.5% (active)
CCCCc1nc2cc(C(=O)NCCc3cnn(C)c3)ccc2o1	36.3% (active)
COc1cc(OC)c(C(=O)NC2CC(C)(C)NC(C)(C)C2)cc1OC	-5.21% (inactive)
CCOC(=O)c1ccccc1NS(=O)(=O)c1c(C)nc2sccn2c1=O	-9.62% (inactive)
Clc1ccc(-c2nc3ccccn3c2CN2CCSCC2)cc1	20.5% (inactive)
C=CCSc1nnc(N2C(=O)C(O)=C(C(=O)c3ccco3)C2c2ccc(F)cc2)s1 (stereo not given)	19.6% (inactive)
Cc1cc(-c2n[nH]c(=S)n2/N=C/c2ccco2)n[nH]1	-9.01% (inactive)
O=C1CCN(C(=S)NCCc2ccccc2)CC1	35.2% (inactive)
Cc1c(C(=O)Nc2ccccc2)sc2nc3n(c(=O)c12)CCCCC3	95.7% (active)

SMILES	inhibition
O=C(C[n+]1ccccc1)N/N=C/c1ccc(O)cc1	30.3% (inactive)
CC(=O)c1ccc(N2Cc3ccccc3C2)cc1	79.3% (active)
COc1ccc(CCNC(=O)CN2C(=O)CCSc3ccccc32)c(OC)c1	-7.21% (inactive)
Cc1cc(NC(=O)Nc2ccccc2)n(-c2ccccc2)n1	34.6% (inactive)
CCOC(=O)c1cc2cc(C)ccc2[nH]1	168% (active)
Cc1ccc(C)c(S(=O)(=O)Nc2cccc(-n3cnnn3)c2)c1	23.9% (inactive)
COC(=O)[C@@H](NC(=O)Nc1cc(Cl)ccc1C)C(C)C	8.66% (inactive)
CC(C)c1nnc(NC(=O)C2CC(=O)N(CCc3ccc(F)cc3)C2)s1 (stereo not given)	-7.25% (inactive)
CCOc1cccc(NC(=O)C2CCCN(S(=O)(=O)c3ccc(OC)cc3)C2)c1 (stereo not given)	-14.4% (inactive)
NS(=O)(=O)c1ccc(CCNS(=O)(=O)c2cccc3cccnc23)cc1	-5.83% (inactive)
CCOC(=O)c1cn(CC(=O)Nc2ccc(C(C)C)cc2)nn1	-16.4% (inactive)
CCC(C)(C)NC(=O)CN(C(=O)C(=O)Nc1ccc2c(c1)OCCO2)C(C)(C)CC	15.3% (inactive)
COc1cccc(CNCc2ccc3c(c2)OCO3)c1	-0.994% (inactive)
Cc1cccc(C)c1NC(=O)N1CC(C)OC(C)C1 (stereo not given)	-12.3% (inactive)
CCC(NC(=O)C1CCCC1)c1ccc(C)cc1 (stereo not given)	-3.88% (inactive)
COc1ccccc1C(=O)NCc1nnc(SC(C)C(=O)Nc2nccs2)n1C (stereo not given)	10.7% (inactive)
CC(C)(C)c1csc(NC2=NS(=O)(=O)c3ccccc32)n1	97.3% (active)
CC(=O)c1ccc2c(c1)OCCOCCOc1ccc(C(C)=O)cc1OCCOCCO2	-5.3% (inactive)
CC(=O)Nc1ccc(N2C(=O)C3C4C=CC(CC4)C3C2=O)cc1 (stereo not given)	11.7% (inactive)
C#CCNc1ccc(C(=O)OCC)cc1	58.3% (active)
